Assay [1] deals with Luciferin 4-monooxygenase (Photinus pyralis) (UniProt P08659). Nature of the assay: qHTS assay to identify small molecule inhibitors of firefly luciferase (AID 1224835). Further: series mostly up to about 120 µM; nearly all actives have a fitted effect of over 25% in size. In a few lines:
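Quantitative HTS format; KM concentrations of both substrates. Purified P. pyralis FLuc activity quantified from luminescence images.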

A short description of assay [2]: qHTS assay to identify small molecule agonists of the constitutive androstane receptor (CAR) signaling pathway - cell viability counter screen (AID 1224836). Further: series mostly up to about 92 µM; nearly all actives have a fitted effect of over 45% in size. The essentials: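 Cells were seeded and incubated 4 hrs. Compounds were added across 15 concentrations together with PK11195 at 0.75 uM final. Plates were incubated 23 hrs at 37 C. CellTiter-Fluor was added and fluorescence measured.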
A general note: Quantitative high-throughput screening tests each substance at several concentrations.

Assay [3] in a line: qHTS assay to identify small molecule antagonists of the constitutive androstane receptor (CAR) signaling pathway - cell viability counter screen (AID 1224837). Further: series mostly up to about 92 µM; nearly all actives have a fitted effect of over 45% in size. The essentials:
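HepG2-CYP2B6-hCAR cells, 2500/well, 4 hr pre-incubation; compound titration, 15 conc.; CITCO 50 nM final; 23 hr, 37 C/5% CO2; CellTiter-Fluor, fluorescence intensity.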

Assay [4] is described as follows: qHTS assay to identify small molecule antagonists of the estrogen related receptor signaling pathway with the pleiotropic PPARgamma coactivator (PGC) from Tox21 10K library - cell viability counter screen (AID 1224840; active means well fitted cell-killing curve with a large enough effect in the repeat runs, not every such curve was filed as active; further: nearly all actives have a fitted effect of over 40% in size). In a few lines:
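PGC/ERR cells, 2,000/well; 6 h pre-incubation 37 C/5% CO2; cpd in DMSO via pin tool; 17.5 h 37 C; CellTiter-Fluor, 30 min; fluorescence.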

Assay [5] in a line: qHTS assay to identify small molecule agonists of the hypoxia (HIF-1) signaling pathway - cell viability counter screen (AID 1224844; calls by dose curve; further: nearly all actives have a fitted effect of over 50% in size; further: potency means the concentration at half of the fitted maximal effect). The essentials:
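ME-180 HRE-bla cells, 2,000/well, 0.5% dialyzed FBS; 5 hr settle, 17 hr compound at 37C/5% CO2; CCF4-AM reporter read first, then CellTiter-Glo luminescence after 30 min RT.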

Assay [6] deals with Thyrotropin receptor (Homo sapiens) (UniProt P16473). Nature of the assay: qHTS assay to identify small molecule agonists of the thyroid stimulating hormone receptor (TSHR) signaling pathway (AID 1224843; calls by dose curve; further: nearly all actives have a fitted effect of over 45% in size). The essentials: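 Cell line HEK293 with TSHR; density 800/well. Exposure 30 min RT. Readout HTRF cAMP (cAMP-d2/anti-cAMP-cryptate), 1 h RT before reading.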
Assay [7] can be described thus: qHTS assay to identify small molecule antagonists of the estrogen related receptor signaling pathway with the pleiotropic PPARgamma coactivator (PGC) from Tox21 10K library (AID 1224841; call rule not given here; further: actives are mostly falling curves and most rising ones were filed inactive; nearly all actives have a fitted effect of over 50% in size; further: potency means the concentration at half of the fitted maximal effect). In a few lines: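 PGC/ERR cell line, 2,000 cells/well; 6 h pre-incubation 37 C/5% CO2; compounds (DMSO) pinned in; 18 h, 37 C; One-Glo, 30 min RT; luminescence.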
Assay [8] in a line: qHTS assay to identify small molecule agonists of the estrogen related receptor signaling pathway with the pleiotropic PPARgamma coactivator (PGC) from Tox21 10K library (AID 1224842). Further: nearly all actives have a fitted effect of over 15% in size. In a few lines: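 PGC/ERR reporter cells (NTP line) were seeded 2,000 per well, rested 6 h at 37 C/5% CO2, then pin-dosed with compounds in DMSO for 18 h at 37 C; luciferase read by One-Glo luminescence after 30 min at room temperature.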

The target of assay [9] is Nuclear receptor subfamily 1 group I member 3 (Homo sapiens) (UniProt Q14994). Nature of the assay: qHTS assay to identify small molecule antagonists of the constitutive androstane receptor (CAR) signaling pathway (AID 1224838).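 Further: HepG2 cells stably expressing hCAR with CYP2B6 luciferase reporter stimulated by CITCO; nearly all actives have a fitted effect of over 40% in size.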 In a few lines:
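HepG2-CYP2B6-hCAR cells; 4 h pre-incubation; cpd (15 conc) + CITCO 50 nM final; 24 h, 37 C/5% CO2; ONE-Glo, luminescence.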

Assay [10] shares this target. Nature of the assay: qHTS assay to identify small molecule agonists of the constitutive androstane receptor (CAR) signaling pathway (AID 1224839).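 Further: HepG2 cells stably carrying human CAR and a CYP2B6 luciferase reporter; series mostly up to about 92 µM; nearly all actives have a fitted effect of over 15% in size.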 In a few lines:
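Cells were plated and incubated 4 hrs, then dosed with compounds at 15 concentrations. PK11195 was added to 0.75 uM final. After 24 hrs at 37 C, luciferase luminescence was measured.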

Inconclusive results are not listed. A number with no mark means an inactive call. Activity calls are given as the source filed them. Unless noted, the call rests on the fitted dose curve; in most records, active means well fitted curve in the direction sought with a large enough effect in the repeat runs; inconclusive means weak or mixed curves; inactive means no such curve, though single readings can be large; an effect the other way counts as inactive or inconclusive. Where a SMILES comes first, the peptide text is derived from it. [ ]: non-standard residue; d: D form. pGlu = O=C1CC[C@@H](C(=O)O)N1
On the % scale 0 is the no-effect control and ±100 the full control effect.

Chain of Thyrotropin receptor (Homo sapiens) (P16473 whole entry, looked up): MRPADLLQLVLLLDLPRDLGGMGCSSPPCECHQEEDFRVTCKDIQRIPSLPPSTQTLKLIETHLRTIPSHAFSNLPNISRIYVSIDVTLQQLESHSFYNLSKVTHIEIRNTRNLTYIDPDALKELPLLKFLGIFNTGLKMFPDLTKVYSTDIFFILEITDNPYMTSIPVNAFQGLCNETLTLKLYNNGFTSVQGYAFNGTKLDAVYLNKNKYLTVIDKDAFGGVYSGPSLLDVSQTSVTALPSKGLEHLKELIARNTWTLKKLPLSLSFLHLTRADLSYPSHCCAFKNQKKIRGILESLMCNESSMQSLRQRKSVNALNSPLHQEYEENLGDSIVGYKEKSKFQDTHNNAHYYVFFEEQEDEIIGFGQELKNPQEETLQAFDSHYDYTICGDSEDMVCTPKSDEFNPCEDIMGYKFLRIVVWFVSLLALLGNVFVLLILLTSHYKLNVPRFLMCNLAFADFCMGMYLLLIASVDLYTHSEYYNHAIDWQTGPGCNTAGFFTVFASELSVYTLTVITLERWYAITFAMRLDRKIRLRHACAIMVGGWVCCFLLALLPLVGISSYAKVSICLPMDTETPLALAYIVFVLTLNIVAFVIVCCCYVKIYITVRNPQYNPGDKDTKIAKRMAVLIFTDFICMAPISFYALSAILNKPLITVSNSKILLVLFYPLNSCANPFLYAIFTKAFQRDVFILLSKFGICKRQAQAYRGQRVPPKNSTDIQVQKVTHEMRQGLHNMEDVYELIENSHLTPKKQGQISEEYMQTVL
Chain of Luciferin 4-monooxygenase (Photinus pyralis) (P08659 whole entry, looked up): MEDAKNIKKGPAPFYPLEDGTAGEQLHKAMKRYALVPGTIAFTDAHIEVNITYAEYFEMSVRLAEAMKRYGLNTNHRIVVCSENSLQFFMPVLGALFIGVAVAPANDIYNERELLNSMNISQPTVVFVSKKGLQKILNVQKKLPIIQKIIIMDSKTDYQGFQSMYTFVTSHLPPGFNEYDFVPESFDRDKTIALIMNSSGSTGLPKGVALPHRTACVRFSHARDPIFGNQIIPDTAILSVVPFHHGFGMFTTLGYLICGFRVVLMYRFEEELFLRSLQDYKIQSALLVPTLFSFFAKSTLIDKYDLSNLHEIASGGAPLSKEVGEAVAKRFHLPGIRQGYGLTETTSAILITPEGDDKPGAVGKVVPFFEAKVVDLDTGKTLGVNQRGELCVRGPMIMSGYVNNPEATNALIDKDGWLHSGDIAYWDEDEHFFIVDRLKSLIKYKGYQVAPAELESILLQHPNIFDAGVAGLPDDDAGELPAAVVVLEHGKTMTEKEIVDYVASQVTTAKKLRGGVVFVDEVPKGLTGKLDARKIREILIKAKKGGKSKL
Chain of Nuclear receptor subfamily 1 group I member 3 (Homo sapiens) (Q14994 whole entry, looked up): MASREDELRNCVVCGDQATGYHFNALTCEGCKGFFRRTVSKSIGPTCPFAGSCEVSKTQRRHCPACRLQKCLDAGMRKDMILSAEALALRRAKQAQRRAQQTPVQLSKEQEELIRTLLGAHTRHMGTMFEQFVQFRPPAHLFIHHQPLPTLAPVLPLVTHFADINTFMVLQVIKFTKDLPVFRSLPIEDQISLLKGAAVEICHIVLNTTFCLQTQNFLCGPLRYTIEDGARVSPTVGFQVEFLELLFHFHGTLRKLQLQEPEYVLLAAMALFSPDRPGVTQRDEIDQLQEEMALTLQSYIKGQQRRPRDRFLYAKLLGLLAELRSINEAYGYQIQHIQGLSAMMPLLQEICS

As to `CCN[C@@H]1C[C@H](N)[C@@H](OC2OC(CN)=CCC2N)[C@H](O)[C@H]1O[C@H]1OC[C@](C)(O)[C@H](NC)[C@H]1O` (some centres not stated), the activity change, negative = inhibition in assay [1] is -1.17% [at 0.435 µM]. The viability change, negative = cytotoxic in assay [2] is 2.22% [at 0.349 µM]; in [4], -0.298% [at 0.349 µM]. In addition, the values for the activity change, negative = cytotoxicity in assay [3] and in [5] were 0.22% [at 0.349 µM] and 3.33% [at 0.29 µM], respectively.

For the molecule `CCCCS(=O)(=O)N[C@@H](Cc1ccc(OCCCCC2CCNCC2)cc1)C(=O)O`, the Potency entry in [1], in [6] and in assay [5] was “inactive” in each case. Besides, the outcome in assay [2] and in assay [3] was inactive.

Regarding `FB(F)F`, the Potency entry in assay [1], in assay [8], in [6] and in assay [5] was “inactive” throughout. For the same molecule, the result in [2], in assay [3] and in assay [4] was inactive. In addition, the Potency in assay [7] is 45.4 µM (active).

In the case of `c1ccc(Cc2ccccc2)cc1`, the Potency entry in assay [1] and in [5] was “inactive” throughout. Moreover, the molecule was classed as inactive in [2], in assay [3] and in [4].

Consider `CC(C)(N)C#N`, for which the Potency entry in assay [1], in assay [7], in [8] and in assay [5] was “inactive” throughout. For the same molecule, the molecule was classed as inactive in assay [2] and in assay [3].

For the molecule `CC(=O)N[C@H]1[C@H]([C@H](O)[C@H](O)CO)OC(C(=O)O)=C[C@@H]1N=C(N)N`, the Potency result in assay [1], in assay [6] and in [5] was “inactive” each time. For the same molecule, the outcome in assay [2], in [3] and in assay [4] was inactive.

Consider `O=C(O)c1cc(C(=O)O)cc(C(=O)O)c1`, for which the Potency entry in [1], in assay [9], in assay [10], in assay [6] and in [5] was “inactive” each time. For the same molecule, the molecule was called inactive in assay [2] and in [4].

For the molecule `C=CC(=O)OCCCl`, the Potency entry in assay [1] and in [5] was “inactive” throughout. Moreover, the call in assay [2], in [3] and in assay [4] was inactive.

As for `CC(CO)(CO)[N+](=O)[O-]`, the Potency entry in [1], in assay [6] and in assay [5] was “inactive” throughout. Also, the call in assay [2], in [3] and in [4] was inactive.

With `CCOc1ccccc1OCC`, the Potency result in [1], in assay [7], in assay [8], in assay [6] and in assay [5] was “inactive” in each case. Moreover, the outcome in assay [2], in assay [3] and in assay [4] was inactive.

`NC(=O)N1c2ccccc2CC(=O)c2ccccc21`: the Potency result in [1], in [9], in [10], in assay [6] and in assay [5] was “inactive” in each case. For the same molecule, the molecule was classed as inactive in [2] and in [4].

For `COc1cc2c(cc1OC)-c1cc3ccc(OC)c(OC)c3c[n+]1CC2`, the Potency entry in assay [1], in [8] and in [5] was “inactive” each time. In addition, the outcome in assay [2] and in [3] was inactive. Further, the Potency in [7] was 34.7 µM (active).

With `NC(CCC(=O)O)C(=O)O` (configuration not stated), the Potency entry in [1], in [9], in [10], in assay [6] and in [5] was “inactive” each time. Moreover, the molecule was classed as inactive in assay [2] and in assay [4].

`C=CN1CCCCCC1=O`: the Potency result in [1], in assay [6] and in [5] was “inactive” each time. The outcome in assay [2], in [3] and in [4] was inactive.

Turning to `NCCCC(N)(C(=O)O)C(F)F` (configuration not stated), the Potency result in [1], in [6] and in [5] was “inactive” in each case. The molecule was called inactive in assay [2], in assay [3] and in [4].

Turning to `C[C@@H]1CCC[C@H](C)N1`, the Potency entry in [1], in assay [9], in [10], in [7], in assay [8] and in assay [6] was “inactive” throughout. For the same molecule, the Potency result in assay [5] is “inactive”. Besides, the outcome in [2] and in assay [4] was inactive.

Take `CCCCCCCCCC[N+](C)(C)[O-]`: the Potency entry in [1], in assay [7], in assay [8] and in [5] was “inactive” throughout. The molecule was called inactive in [2], in assay [3] and in assay [4].

For the molecule `CCCCCCCC1CCCC1=O` (configuration not stated), the Potency entry in assay [1], in [6] and in assay [5] was “inactive” in each case. Further, the molecule was classed as inactive in [2], in assay [3] and in assay [4].

For the molecule `CCNC(=O)[C@@H]1CCCN1C(=O)[C@H](CCCN=C(N)N)NC(=O)[C@H](CC(C)C)NC(=O)CNC(=O)[C@H](Cc1ccc(O)cc1)NC(=O)[C@H](CO)NC(=O)[C@H](Cc1c[nH]c2ccccc12)NC(=O)[C@H](Cc1cnc[nH]1)NC(=O)[C@@H]1CCC(=O)N1` ([pGlu]HWSYGLRP-NHEt), the Potency result in assay [1], in assay [9], in [10], in assay [7], in assay [8] and in assay [6] was “inactive” in each case. Further, the Potency result in [5] was “inactive”. The result in [2] and in [4] was inactive.

As to `Cc1coc2ccccc2c1=O`, the Potency result in [1], in assay [6] and in [5] was “inactive” throughout. In addition, the molecule was classed as inactive in [2] and in assay [3].

Turning to `CC[C@H]1OC(=O)[C@H](C)[C@@H](O[C@H]2C[C@@](C)(OC)[C@@H](O)[C@H](C)O2)[C@H](C)[C@@H](O[C@@H]2O[C@H](C)C[C@H](N(C)C)[C@H]2O)[C@](C)(OC)C[C@@H](C)C(=O)[C@H](C)[C@@H](O)[C@]1(C)O`, the Potency entry in assay [1], in assay [9], in [10], in [8] and in assay [5] was “inactive” in each case. For the same molecule, the call in [2] and in assay [4] was inactive.

As to `COc1cc(-c2ccc(=O)[nH]n2)ccc1OC(F)F`, the Potency result in assay [1], in [9], in assay [10] and in assay [5] was “inactive” each time. The molecule was called inactive in [2] and in assay [4].

In the case of `CC(=O)NC(=O)c1ccccc1O`, the Potency entry in [1], in [6] and in assay [5] was “inactive” each time. Moreover, the outcome in assay [2] and in assay [4] was inactive.

In the case of `CCOC(=O)C(=O)CCCCCCl`, the Potency result in assay [1], in [9], in [10], in [6] and in assay [5] was “inactive” in each case. Moreover, the result in assay [3] was inactive.

Turning to `CCCCCCCCN1CCCC1=O`, the Potency entry in assay [1], in [9], in assay [7], in assay [8] and in assay [5] was “inactive” throughout. Moreover, the call in assay [2] and in assay [4] was inactive.

In the case of `OCCCCCO`, the Potency result in [1], in assay [9], in assay [7], in assay [8], in assay [6] and in assay [5] was “inactive” throughout. For the same molecule, the molecule was called inactive in assay [3] and in assay [4].

As for `CCC(=O)OCc1ccccc1`, the Potency entry in [1], in assay [6] and in assay [5] was “inactive” throughout. For the same molecule, the outcome in assay [2] and in [4] was inactive.

For the molecule `CC(C)(C)c1ccc(-c2ccc(C(C)(C)C)cc2)cc1`, the Potency result in assay [1], in assay [9], in assay [10], in assay [7], in assay [8] and in assay [6] was “inactive” in each case. Also, the Potency entry in [5] is “inactive”. Further, the outcome in assay [3] and in assay [4] was inactive.

For `CCCC(=O)O[C@]1(C(=O)CC)CC[C@H]2[C@@H]3CCC4=CC(=O)CC[C@]4(C)[C@H]3[C@@H](O)C[C@@]21C`, in assay [1], the Potency result was “inactive”. Besides, the molecule was classed as inactive in assay [2] and in [4]. For the same molecule, in [5], the Potency was 19 µM (active).

As to `CC(C(=O)O)c1cccc(Oc2ccccc2)c1` (configuration not stated), the Potency result in assay [1], in assay [9], in [10] and in assay [5] was “inactive” in each case. Moreover, the call in assay [2] and in [4] was inactive.

For the origin of these results see PubChem BioAssay (Tox21).
